Reference: PubChem BioAssay (NCI)
Compounds without any hit were thinned out: in the full panel of roughly 83,000, 20% have a hit.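 Assay: single dose, 48 h. Readout: percent growth (0 = no net growth; negative = cell death). Active: <10.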 Unmarked numbers belong to inactive results. The source made the active and inactive calls.

Tested on: MDA-MB-468 breast
Experiment: NCI-60 one-dose screen, 48 h (100 = growth as untreated, 0 = no growth, -100 = all killed)
Conditions: 10 µM unless noted

SMILES	growth
COc1ccc(-c2oc3cc(O)c(OC)c(O)c3c(=O)c2OC)cc1O	-26.6% (active)
COc1ccc(/C=C/C(=O)/C=C/c2cc3ccc(Cl)cc3[nH]c2=O)cc1	87.2%
O=C(CCC(=O)N(CCO)CCO)N(CCO)CCO	110%
O=C1/C=C/[C@@H](O)[C@@H]2C[C@@H](O)C[C@H]2/C=C/CCC[C@H](CCc2ccccc2)O1	-43.7% (active)
CC1(C)[C@H](O)CC[C@]2(C)[C@@H]1CC[C@@]13C[C@@H](CC[C@H]12)[C@@](O)(CO)C3	106%
COC(=O)[C@]12CC[C@@H](C)[C@H](C)[C@@H]1C1=CC[C@@H]3[C@@]4(C)C[C@@H](OC(C)=O)[C@H](O)[C@@](C)(CO)[C@@H]4[C@H](O)C[C@@]3(C)[C@]1(C)CC2	-90.6% (active)
Fc1ccc(-c2nnc(N3CCOCC3)c3ccccc23)cc1	98.8%
O=C(Nc1cccc(F)c1)Nc1cccc(Cl)c1	90%
Cn1ncc(Cl)c1-c1cc(C(=O)N[C@H](CN)Cc2cccc(F)c2)sc1Cl	-62.5% (active)
COc1ccc(N(Cc2cc(OC)c(OC)c(OC)c2)C2OC(=O)c3ccccc32)cc1 (centres undefined)	24.2%
COc1ccc(-c2ccc(-c3ccc(C(=N)N)cn3)s2)cc1	72.6%
CN(C)CCOc1ccccc1NC1=C(Cl)C(=O)C(Nc2ccccc2OCCN(C)C)=C(Cl)C1=O	-53.6% (active)
CCOC(=O)c1c(C(=O)c2cn(C)c3ccc(Br)cc23)c(-c2cn(C)c3ccc(Br)cc23)n(NC(=O)OC(C)(C)C)c1C	41.5% [100 µM]
COc1ccc2c(c1)N(CCO)C1=C(C(=O)OC1)C2c1cccc(F)c1 (centres undefined)	7.89% (active)
COc1ccc(/C(Cl)=N/N=C(\Cl)c2cc(OC)c(OC)c(OC)c2)cc1OC(C)=O	95.5%
CCCCNC(=O)NS(=O)(=O)c1ccc(N2N=C(c3cc(C)ccc3C)CC2c2cc(OC)c(OC)c(OC)c2)cc1 (centres undefined)	24.4%
Cc1c(Br)cccc1NC(=O)c1sc2nc3c(cc2c1N)CN(Cc1ccccc1)CC3	16.8%
Cc1ccc(Nc2nc(NCCO)c3ccccc3n2)cc1C	32.9%
COc1ccc(COC(=O)CC(C)C)cc1	102%
CC1(C)CCC(S(=O)(=O)c2ccc3c(c2)/C(=N\O)c2cc(S(=O)(=O)N4CCC(O)(c5cccc(C(F)(F)F)c5)CC4)ccc2-3)CC1	-78.4% (active)
CCOC(=O)C(CCC(C)C)C(=O)OCC	105%
O=C(Nc1cc(Cl)cc(Cl)c1)Nc1nc2ccc([N+](=O)[O-])cc2s1	-24.1% (active)
COc1ccc(/C=C2/C(=O)ON=C2C)cc1	103%
Cn1c(=O)c2c(nc3n2CCN(CCc2ccc(OCCN4CCOCC4)cc2)C3)n(C)c1=O	97.9%
Clc1ccc(/C=C/c2ccccn2)c(Cl)c1	29.3%
CC1(C)CC[C@]2(C(=O)O)CC[C@]3(C)C(=CCC4[C@@]5(C)C[C@@H](O)[C@@H]6OC(c7cccc([N+](=O)[O-])c7)OC[C@@]6(C)C5CC[C@]43C)C2C1 (some centres undefined)	76%
Oc1ccc(OCCOc2ccc(O)cc2)cc1	94.6%
COc1ccc(C2NC(=O)C(C#N)c3c2sc2c(F)cccc32)cc1 (centres undefined)	33.7%
O=C1OCC2=C1C(c1cccc(Br)c1)c1cc3c(cc1N2CCO)OCCO3 (centres undefined)	24.7%
